A number with no mark means an inactive call. Inconclusive results are not listed. The source made the active and inactive calls. The call rests on the fitted dose curve; in most records, active means well fitted curve in the direction sought with a large enough effect in the repeat runs; inconclusive means weak or mixed curves; inactive means no such curve, though single readings can be large; an effect the other way counts as inactive or inconclusive.

Experiment [1] can be described thus: Human pregnane X receptor (PXR) small molecule agonists, qHTS cell viability counter screen (AID 1346977). Further: nearly all actives have a fitted effect of over 50% in size. Further: potency means the concentration at half of the fitted maximal effect. The method in brief: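 PXR-Luc HepG2, 2,000 cells/well, 5% charcoal-stripped FBS; 5hr settle; cpd 24hr, 37C/5% CO2; CellTiter-Fluor at 23hr, read 1hr later (fluorescence).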
In general terms: qHTS replaces the single test concentration by a dilution series.

The nature of experiment [2]: Caspase-3/7 induction in CHO-K1 cells by small molecules, qHTS cell viability counter screen (AID 1346979). Further: nearly all actives have a fitted effect of over 35% in size. Further: potency means the concentration at half of the fitted maximal effect. Put shortly:
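Cells (CHO-K1, wild type) are plated at 1,500 per well and incubated 5hr. Test compounds in DMSO are then pinned in, followed by 16hr at 37C and 5% CO2. Viability is read by CellTiter-Fluor fluorescence after 1hr.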

Experiment [3] is described as follows: Caspase-3/7 induction in CHO-K1 cells by small molecules, qHTS assay (AID 1346980). Further: nearly all actives have a fitted effect of over 15% in size. Put shortly: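 Luminescent Caspase-Glo 3/7 read (30min, room temperature) quantified apoptosis induction. Cells were wild-type CHO-K1, treated with compound for 17hr at 37 C and 5% CO2.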
Experiment [4] concerns the target Nuclear receptor subfamily 1 group I member 2 (Homo sapiens) (UniProt O75469). Nature of the experiment: Human pregnane X receptor (PXR) small molecule agonists, qHTS assay (AID 1346982). Further: nearly all actives have a fitted effect of over 35% in size. Further: potency means the concentration at half of the fitted maximal effect. The method in brief:
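Agonist mode qHTS: PXR-Luc HepG2 cells plated 5 hr before DMSO-dissolved compounds were pinned in, cultured 24 hr at 37 C, 5% CO2; ONE-Glo luminescence readout.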

The target of experiment [5] is Nuclear receptor subfamily 1 group I member 2 (Rattus norvegicus) (UniProt Q9R1A7). Nature of the experiment: Rat pregnane X receptor (rPXR) activation by small molecules, qHTS assay (AID 1346983). Further: nearly all actives have a fitted effect of over 20% in size. As to conditions: rPXR luciferase reporter cells, One-Glo luminescence, 24 h; max activation: stronger effect = higher value. Put shortly:
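Luminescent readout (One-Glo luciferase, 30 min room temperature) followed 24 hr compound treatment at 37 C of rPXR cells plated 2,000 per well and preincubated 5hr; qHTS format with compounds delivered in DMSO.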

For experiment [6], the target named is Nuclear receptor subfamily 1 group I member 2 (Homo sapiens) (UniProt O75469). In words: CYP3A4 induction through human pregnane X receptor (PXR) by small molecules, qHTS assay (AID 1346984). Further: nearly all actives have a fitted effect of over 40% in size. The method in brief:
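Steps: seed DPX-2 cells, 5 hr at 37C; pin-transfer compounds; 24 hr at 37C; add Luciferin-IPA (3uM final), 3 hr at 37C; add One-Glo, 30 min RT; read luminescence.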

For experiment [7] the target is unchanged. Nature of the experiment: Human pregnane X receptor (PXR) activation by small molecules, qHTS assay (AID 1346985). Further: nearly all actives have a fitted effect of over 40% in size. Put shortly: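 DPX-2 cells (HepG2 co-transfected with a PXR response element and a CYP3A4-promoter luciferase construct) were seeded at 2,000 per well, rested 5 hr at 37C, then exposed to DMSO-dissolved compounds for 24 hr. Activation was read as luciferase luminescence.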

The target in experiment [8] is Cytochrome P450 2D6 (Homo sapiens) (UniProt P10635). Nature of the experiment: Cytochrome P450 Family 2 Subfamily D Member 6 (CYP2D6) small molecule antagonists: luciferase reporter qHTS assay (AID 1671196). Further: nearly all actives have a fitted effect of over 50% in size. Further: potency means the concentration at half of the fitted maximal effect. On activity change, negative = inhibition: series mostly up to about 120 µM. The method in brief: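 P450-Glo format: CYP2D6 converts a proluciferin substrate to luciferin in an NADPH-driven reaction lasting 1 h at room temperature. Light output, proportional to CYP2D6 activity, reflects interference by test chemicals.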

Experiment [9] has as its target Cytochrome P450 2C19 (Homo sapiens) (UniProt P33261). Nature of the experiment: Cytochrome P450 Family 2 Subfamily C Member 19 (CYP2C19) small molecule antagonists: luciferase reporter qHTS assay (AID 1671197). Further: nearly all actives have a fitted effect of over 65% in size. Further: potency means the concentration at half of the fitted maximal effect. On activity change, negative = inhibition: series mostly up to about 120 µM. The method in brief: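 CYP2C19 P450-Glo, 1536-well qHTS. Cpd + enzyme/proluciferin substrate 10 min RT; + NADPH regen, 37C 1 h; stop with luciferin detection reagent, 20 min RT, luminescence (RLU). Pos ctrl ketoconazole.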

Experiment [10] concerns the target Cytochrome P450 2C9 (Homo sapiens) (UniProt P11712). Nature of the experiment: Cytochrome P450 Family 2 Subfamily C Member 9 (CYP2C9) small molecule antagonists: luciferase reporter qHTS assay (AID 1671198). Further: nearly all actives have a fitted effect of over 50% in size. Further: potency means the concentration at half of the fitted maximal effect. On activity change, negative = inhibition: series mostly up to about 120 µM. Put shortly: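 Enzyme-substrate mix preincubated with compound 10 min at room temperature; reaction started with NADPH regeneration solution, 1 h 37C. Luminescent luciferin product read after 20 min detection reagent.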

Experiment [11] deals with Cytochrome P450 1A2 (Homo sapiens) (UniProt P05177). Nature of the experiment: Cytochrome P450 Family 1 Subfamily A Member 2 (CYP1A2) small molecule antagonists: luciferase reporter qHTS assay (AID 1671199). Further: nearly all actives have a fitted effect of over 50% in size. Further: potency means the concentration at half of the fitted maximal effect. On activity change, negative = inhibition: series mostly up to about 120 µM. The method in brief:
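Inhibition of CYP1A2 conversion of proluciferin to luciferin, detected by luminescence. Reaction run 1 h at room temperature with NADPH regeneration after brief compound preincubation.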
In general terms: A reporter such as luciferase makes a cellular process visible.

Experiment [12] deals with Voltage-gated inwardly rectifying potassium channel KCNH2 (Homo sapiens) (UniProt Q12809). In words: Human Ether-a-go-go-Related Gene (hERG) channel small molecule antagonists: fluorescence cell-based qHTS assay (AID 1671200). Put shortly:
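Channel function was assessed by thallium flux. Cells seeded the previous day and kept at 37 C took up FluxOR II dye over 1 h in the dark at room temperature, then sat another 10 min before stimulation.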
In general terms: hERG is a cardiac potassium channel; its block is linked to QT prolongation.

For experiment [13], the target named is Cytochrome P450 3A4 (Homo sapiens) (UniProt P08684). Nature of the experiment: Cytochrome P450 Family 3 Subfamily A Member 4 (CYP3A4) small molecule antagonists: luciferase reporter qHTS assay (AID 1671201). The method in brief:
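Compounds in DMSO were pin-transferred onto CYP3A4 enzyme-substrate mix and held 10 min at room temperature. NADPH regenerating solution started the reaction for 1 h; luciferin detection reagent stopped it, and luminescence was read after 20 min.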

Experiment [14] can be described thus: Caspase-3/7 induction in HepG2 cells by small molecules, qHTS assay (AID 1346978). Further: nearly all actives have a fitted effect of over 15% in size. Put shortly:
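Caspase-3/7 induction was measured by Caspase-Glo 3/7 luminescence (30 min, room temperature) after a 17 hr compound exposure of wild-type HepG2 cells seeded at 2,000 per well and pre-incubated 5 hr.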

The nature of experiment [15]: Caspase-3/7 induction in HepG2 cells by small molecules, qHTS cell viability counter screen (AID 1346981). Further: nearly all actives have a fitted effect of over 30% in size. Further: potency means the concentration at half of the fitted maximal effect. On activity change, negative = cytotoxicity: series mostly up to about 92 µM. The method in brief:
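Steps: seed 2,000 HepG2 cells per well; incubate 5 hr at 37 C; pin-add compounds in DMSO; incubate 16 hr; add CellTiter-Fluor; after 1 hr at 37 C and 5% CO2, read fluorescence.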
On the % scale 0 is the no-effect control and ±100 the full control effect.

Sequence of Cytochrome P450 3A4 (Homo sapiens) (P08684 whole entry, looked up): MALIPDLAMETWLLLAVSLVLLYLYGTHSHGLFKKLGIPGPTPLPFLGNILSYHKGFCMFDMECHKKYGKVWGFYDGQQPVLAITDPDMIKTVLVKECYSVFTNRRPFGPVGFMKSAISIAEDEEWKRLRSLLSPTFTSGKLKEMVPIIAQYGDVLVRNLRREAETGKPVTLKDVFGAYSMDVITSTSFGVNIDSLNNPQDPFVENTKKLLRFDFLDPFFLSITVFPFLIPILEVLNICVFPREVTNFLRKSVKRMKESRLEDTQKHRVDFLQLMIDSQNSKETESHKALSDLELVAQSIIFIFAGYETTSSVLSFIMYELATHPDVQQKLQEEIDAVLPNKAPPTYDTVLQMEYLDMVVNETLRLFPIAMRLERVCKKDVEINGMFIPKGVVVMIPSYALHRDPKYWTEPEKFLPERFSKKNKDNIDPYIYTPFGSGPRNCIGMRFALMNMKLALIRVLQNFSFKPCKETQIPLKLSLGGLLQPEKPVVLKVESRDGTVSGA
Sequence of Nuclear receptor subfamily 1 group I member 2 (Homo sapiens) (O75469 whole entry, looked up): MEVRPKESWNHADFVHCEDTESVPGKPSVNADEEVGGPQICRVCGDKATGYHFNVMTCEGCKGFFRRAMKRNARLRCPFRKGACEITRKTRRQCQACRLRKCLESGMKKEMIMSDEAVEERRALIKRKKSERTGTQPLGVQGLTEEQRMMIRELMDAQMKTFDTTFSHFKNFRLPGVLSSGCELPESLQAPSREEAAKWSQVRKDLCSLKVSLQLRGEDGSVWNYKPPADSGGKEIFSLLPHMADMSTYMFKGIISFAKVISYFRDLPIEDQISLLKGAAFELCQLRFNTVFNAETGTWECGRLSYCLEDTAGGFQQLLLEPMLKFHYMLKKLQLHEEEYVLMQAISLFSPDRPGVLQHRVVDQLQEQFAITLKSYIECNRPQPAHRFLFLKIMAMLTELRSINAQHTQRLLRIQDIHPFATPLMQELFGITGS
Sequence of Cytochrome P450 2D6 (Homo sapiens) (P10635 whole entry, looked up): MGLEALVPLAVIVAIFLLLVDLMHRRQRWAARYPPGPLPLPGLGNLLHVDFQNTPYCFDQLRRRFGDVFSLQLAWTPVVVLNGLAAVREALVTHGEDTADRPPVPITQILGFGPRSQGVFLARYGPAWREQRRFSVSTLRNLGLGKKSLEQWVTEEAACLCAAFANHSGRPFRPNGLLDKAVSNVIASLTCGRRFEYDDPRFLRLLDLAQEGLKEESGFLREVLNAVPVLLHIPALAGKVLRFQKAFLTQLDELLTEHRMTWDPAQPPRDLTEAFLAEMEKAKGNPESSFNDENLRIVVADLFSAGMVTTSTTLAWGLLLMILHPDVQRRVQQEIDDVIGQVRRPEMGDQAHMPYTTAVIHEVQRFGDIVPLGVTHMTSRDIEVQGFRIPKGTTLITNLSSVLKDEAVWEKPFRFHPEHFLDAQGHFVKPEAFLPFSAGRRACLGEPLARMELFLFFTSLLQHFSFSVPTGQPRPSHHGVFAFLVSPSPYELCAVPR
Sequence of Cytochrome P450 1A2 (Homo sapiens) (P05177 whole entry, looked up): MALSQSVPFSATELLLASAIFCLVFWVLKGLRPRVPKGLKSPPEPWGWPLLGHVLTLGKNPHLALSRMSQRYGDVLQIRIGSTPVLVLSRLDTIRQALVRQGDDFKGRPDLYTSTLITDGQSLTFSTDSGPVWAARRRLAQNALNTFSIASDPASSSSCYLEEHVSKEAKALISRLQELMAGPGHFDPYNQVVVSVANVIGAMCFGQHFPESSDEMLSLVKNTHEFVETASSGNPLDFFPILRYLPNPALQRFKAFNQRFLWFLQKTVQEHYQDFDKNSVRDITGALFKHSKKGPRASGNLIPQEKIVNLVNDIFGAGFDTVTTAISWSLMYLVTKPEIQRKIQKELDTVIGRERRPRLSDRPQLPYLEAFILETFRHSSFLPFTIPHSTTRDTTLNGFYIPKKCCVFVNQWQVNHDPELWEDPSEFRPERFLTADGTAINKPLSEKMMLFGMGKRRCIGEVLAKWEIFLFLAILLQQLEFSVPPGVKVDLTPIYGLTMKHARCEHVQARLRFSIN
Sequence of Cytochrome P450 2C19 (Homo sapiens) (P33261 whole entry, looked up): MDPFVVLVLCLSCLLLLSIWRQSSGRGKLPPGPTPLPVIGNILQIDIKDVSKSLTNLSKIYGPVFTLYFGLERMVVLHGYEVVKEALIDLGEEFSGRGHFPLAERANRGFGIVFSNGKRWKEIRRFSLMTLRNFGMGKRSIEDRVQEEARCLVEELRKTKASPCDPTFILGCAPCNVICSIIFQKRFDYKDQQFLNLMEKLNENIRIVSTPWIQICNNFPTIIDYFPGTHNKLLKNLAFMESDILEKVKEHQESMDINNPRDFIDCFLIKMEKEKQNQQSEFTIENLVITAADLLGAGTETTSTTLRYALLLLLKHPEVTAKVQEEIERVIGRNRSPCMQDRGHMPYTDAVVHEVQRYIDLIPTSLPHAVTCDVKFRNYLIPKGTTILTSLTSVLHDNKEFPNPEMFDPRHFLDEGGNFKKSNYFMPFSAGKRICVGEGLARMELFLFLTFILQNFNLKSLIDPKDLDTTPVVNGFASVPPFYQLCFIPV
Sequence of Voltage-gated inwardly rectifying potassium channel KCNH2 (Homo sapiens) (Q12809 whole entry, looked up): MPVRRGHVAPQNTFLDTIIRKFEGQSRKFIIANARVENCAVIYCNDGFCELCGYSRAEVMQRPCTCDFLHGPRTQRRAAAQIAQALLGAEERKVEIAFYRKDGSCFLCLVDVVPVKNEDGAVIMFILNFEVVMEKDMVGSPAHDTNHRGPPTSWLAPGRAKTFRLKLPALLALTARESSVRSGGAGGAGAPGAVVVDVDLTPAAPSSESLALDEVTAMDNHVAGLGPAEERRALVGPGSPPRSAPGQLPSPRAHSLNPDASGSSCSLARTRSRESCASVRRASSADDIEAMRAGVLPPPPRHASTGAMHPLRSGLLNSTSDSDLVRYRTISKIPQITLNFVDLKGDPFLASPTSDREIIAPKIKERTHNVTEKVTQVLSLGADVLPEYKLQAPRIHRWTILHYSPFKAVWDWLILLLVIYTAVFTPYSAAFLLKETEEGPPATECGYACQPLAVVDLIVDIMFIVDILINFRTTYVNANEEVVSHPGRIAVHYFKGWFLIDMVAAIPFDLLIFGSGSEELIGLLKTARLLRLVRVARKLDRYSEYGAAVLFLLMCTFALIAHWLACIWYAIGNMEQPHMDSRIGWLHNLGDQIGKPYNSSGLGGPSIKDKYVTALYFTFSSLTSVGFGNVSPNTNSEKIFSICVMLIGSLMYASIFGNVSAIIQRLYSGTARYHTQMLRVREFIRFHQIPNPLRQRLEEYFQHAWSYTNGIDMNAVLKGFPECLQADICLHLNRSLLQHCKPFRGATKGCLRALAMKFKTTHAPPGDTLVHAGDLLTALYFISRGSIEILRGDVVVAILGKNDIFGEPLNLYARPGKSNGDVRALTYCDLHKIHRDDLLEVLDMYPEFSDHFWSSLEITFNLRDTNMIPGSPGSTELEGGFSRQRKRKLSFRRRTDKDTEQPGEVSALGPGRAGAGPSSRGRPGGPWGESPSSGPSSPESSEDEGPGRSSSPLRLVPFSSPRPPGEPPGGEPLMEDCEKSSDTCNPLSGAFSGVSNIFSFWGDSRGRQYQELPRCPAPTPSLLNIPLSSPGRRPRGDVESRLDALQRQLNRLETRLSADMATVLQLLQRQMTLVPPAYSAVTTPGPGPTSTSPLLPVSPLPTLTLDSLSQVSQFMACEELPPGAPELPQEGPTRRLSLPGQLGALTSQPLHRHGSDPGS
Sequence of Cytochrome P450 2C9 (Homo sapiens) (P11712 whole entry, looked up): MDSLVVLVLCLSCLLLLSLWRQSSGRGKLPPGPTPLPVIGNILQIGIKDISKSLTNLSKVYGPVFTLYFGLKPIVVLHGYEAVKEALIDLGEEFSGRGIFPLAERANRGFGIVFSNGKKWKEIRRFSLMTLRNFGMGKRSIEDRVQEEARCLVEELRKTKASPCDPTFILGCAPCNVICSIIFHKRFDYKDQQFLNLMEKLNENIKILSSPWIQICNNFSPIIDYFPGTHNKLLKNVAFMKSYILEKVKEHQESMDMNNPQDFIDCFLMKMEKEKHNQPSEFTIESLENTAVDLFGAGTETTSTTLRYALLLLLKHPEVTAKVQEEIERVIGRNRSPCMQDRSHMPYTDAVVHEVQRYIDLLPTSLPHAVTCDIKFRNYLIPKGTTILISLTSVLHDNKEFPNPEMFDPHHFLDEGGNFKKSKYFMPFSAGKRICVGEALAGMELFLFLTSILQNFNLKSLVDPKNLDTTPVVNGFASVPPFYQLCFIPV
Sequence of Nuclear receptor subfamily 1 group I member 2 (Rattus norvegicus) (Q9R1A7 whole entry, looked up): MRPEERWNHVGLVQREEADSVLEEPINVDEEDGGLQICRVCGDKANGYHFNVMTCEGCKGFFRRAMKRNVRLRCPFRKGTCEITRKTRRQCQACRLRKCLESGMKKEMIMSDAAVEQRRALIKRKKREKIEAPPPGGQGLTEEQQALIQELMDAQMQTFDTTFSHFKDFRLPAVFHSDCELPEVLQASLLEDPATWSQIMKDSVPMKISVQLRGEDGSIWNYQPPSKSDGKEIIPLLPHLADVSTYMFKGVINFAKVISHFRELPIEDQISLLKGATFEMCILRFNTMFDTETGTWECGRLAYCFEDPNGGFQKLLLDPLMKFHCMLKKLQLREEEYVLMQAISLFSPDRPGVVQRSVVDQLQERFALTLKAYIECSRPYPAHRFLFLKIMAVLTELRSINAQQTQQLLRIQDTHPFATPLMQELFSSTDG

As to `CCc1c2c(nc3ccc(OC(=O)N4CCC(N5CCCCC5)CC4)cc13)-c1cc3c(c(=O)n1C2)COC(=O)[C@]3(O)CC`, the Potency result in experiment [1], in experiment [2], in experiment [4], in [6], in experiment [7] and in experiment [8] was “inactive” throughout. Besides, the Potency result in experiment [9], in [10], in [11], in [12] and in experiment [13] was “inactive” throughout. Besides, the molecule was called inactive in experiment [3]. In addition, the max activation in experiment [5] was -2.7%.
As for `CCCCC(=O)O[C@]1(C(=O)CO)[C@@H](C)C[C@H]2[C@@H]3CCC4=CC(=O)C=C[C@]4(C)[C@@]3(F)[C@@H](O)C[C@@]21C`, the Potency entry in experiment [1], in experiment [14], in [11] and in experiment [12] was “inactive” in each case. Also, the Potency in experiment [4] was 34.4 µM (active); in [8] it was 35.6 µM (active); in experiment [9], 79.6 µM (active); in experiment [10], 35.6 µM (active).
In the case of `Cc1cnc(C)c(C)n1`, the Potency entry in experiment [1], in [2], in experiment [15], in experiment [4], in [8] and in experiment [9] was “inactive” in each case. Also, the Potency result in [10] and in experiment [13] was “inactive” in each case. Also, the outcome in [3] was inactive.
As for `CCOC(=O)/C=C/C(=O)O`, the Potency entry in experiment [1], in experiment [2], in experiment [15], in experiment [4], in experiment [9] and in [10] was “inactive” each time. In addition, the Potency entry in [11] and in experiment [13] was “inactive” each time. In addition, the molecule was called inactive in [3].
For the molecule `O=S(=O)(c1ccccc1)c1ccc(Cl)cc1`, the Potency result in [1], in [2], in experiment [15], in [10], in experiment [12] and in [13] was “inactive” in each case. The molecule was called inactive in [3]. For the same molecule, the Potency in [4] is 30.6 µM (active); in experiment [9], 3.99 µM (active); in experiment [11] it was 44.8 µM (active).
Take `CC1=CC(=O)CC(C)(C)C1(O)/C=C/C(C)=C\C(=O)O` (stereo not drawn): the Potency result in experiment [1], in experiment [2], in [15], in experiment [4], in experiment [8] and in [9] was “inactive” throughout. The Potency result in experiment [10] and in [13] was “inactive” each time. The call in experiment [3] was inactive.
For `CCC(C(=O)OCCOCCN(CC)CC)c1ccccc1` (stereo not drawn), the Potency result in experiment [1], in [2], in [15], in experiment [4], in experiment [6] and in [7] was “inactive” each time. For the same molecule, the Potency entry in [9], in experiment [10], in experiment [11], in experiment [12] and in [13] was “inactive” throughout. Further, in experiment [3], the outcome was inactive. Besides, the max activation in experiment [5] is -2.49%. Besides, the Potency in experiment [8] is 13.8 µM (active).
In the case of `CC(COc1ccc(C(C)(C)C)cc1)OS(=O)OCCCl` (stereo not drawn), the Potency in experiment [1] was 12.3 µM (active); in experiment [2], 10.9 µM (active); in experiment [15], 15.4 µM (active); in experiment [4], 9.74 µM (active). The call in [3] was inactive. Moreover, the Potency result in experiment [8], in experiment [10], in [11], in experiment [12] and in [13] was “inactive” in each case.
For `CCCC(=O)O[C@]1(C(=O)COC(=O)CC)CC[C@H]2[C@@H]3CCC4=CC(=O)CC[C@]4(C)[C@H]3[C@@H](O)C[C@@]21C`, the results for the activity change, negative = cytotoxicity in experiment [1], in [2] and in experiment [15] were 12.4% [at 19 µM], 11.7% [at 19 µM] and 3.19% [at 19 µM], respectively. For the same molecule, in experiment [3], the caspase-3/7 activation was 1.2% [at 19 µM]. In addition, the activation in experiment [4] was -1.9% [at 19 µM]. Besides, the activity change, negative = inhibition in experiment [8] was -0.0142% [at 23.6 µM]; in experiment [9], -11.3% [at 23.6 µM]; in [10] it was 11.6% [at 23.6 µM]; in [12] it was 4.88% [at 15.8 µM]; in experiment [13] it was 1.97% [at 23.6 µM]. The Potency entry in experiment [11] was “inactive”.

For the origin of these results see PubChem BioAssay (Tox21).
